About 3,600 (5.5%) of roughly 65,000 compounds were called active.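 Rule for the calls: active = at 10 µM, mean starting fluorescence two-fold or more over control wells; inactive = the rest.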 The full list was thinned out, with actives kept by preference.

A short description of this assay: intrinsic fluorescence of library compounds, ex339/em460 – biochemical, MLSMR library, data from DPM-DC assay, artefact control, profiling panel (AID 709).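 Note: signal is the first read of a kinetic run.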 The note with it: compound autofluorescence, ex339/em460 nm, NADH buffer; at 10 µM; stronger effect = higher value; 1 = no-compound wells, NADH background.
Consider `CCCC(=O)N1c2ccc(-c3csc(N)n3)cc2CC1C` (centres undefined), for which the fluorescence fold increase is 1.13 (inactive).

For `O=C(O)C1CCN1C1CCCCC1` (centres undefined), the fluorescence fold increase is 0.88 (inactive). On to `COCCCNC(=O)c1c(F)c(F)c(F)c(F)c1F`, for which the fluorescence fold increase is 1.04 (inactive). On to `Cc1ccc(C(=O)Nc2nnc(-c3ccncc3)s2)o1`, for which the fluorescence fold increase is 2.14 (active). Next, `CC(=O)Oc1ccc2c(C)c(CC(C)O)c(=O)oc2c1` (centres undefined): 3.67 (active); `CN(C(=O)c1ccccn1)c1nnc(-c2ccccn2)s1`: 3.72 (active); `O.O.O.O=S(=O)([O-])OC[C@H]1O[C@@H](O[C@]2(COS(=O)(=O)[O-])O[C@H](OS(=O)(=O)[O-])[C@@H](OS(=O)(=O)[O-])[C@@H]2OS(=O)(=O)[O-])[C@H](OS(=O)(=O)[O-])[C@@H](OS(=O)(=O)[O-])[C@@H]1OS(=O)(=O)[O-].[Al]`: 1.14 (inactive). `O=C(COC(=O)c1ccc(Oc2ccccc2)cc1)Nc1nnc(-c2ccccc2)o1`: the fluorescence fold increase is 1.19 (inactive). As for `O=S(=O)(c1cccc(S(=O)(=O)N2CCC(n3nnc4ccccc43)CC2)c1)N1CCCCC1`, the fluorescence fold increase is 1.05 (inactive).

In the case of `Cc1nc(N2CCN(c3ncccn3)CC2)c2oc3ccccc3c2n1`, the fluorescence fold increase was 1.16 (inactive). With `CC(C)OCCCNc1ncnc2c1[nH]c1ccc(F)cc12`, the fluorescence fold increase was 3.76 (active). For the compound `CCc1nnc(NC(=O)c2cccs2)s1`, the fluorescence fold increase was 1 (inactive). With `O=C(Cn1c(-c2ccccn2)nc2ccccc21)NCCN1CCOCC1`, the fluorescence fold increase is 1.39 (inactive). Next, `O=C(OCC(=O)N1CCN(C(=O)c2ccco2)CC1)c1ccccc1Cc1ccccc1`: 0.99 (inactive). On to `Cc1nn2c3cc(N4CCOCC4)ccc3nc2c2ccccc12`, for which the fluorescence fold increase is 1.11 (inactive). In the case of `Cc1cccc(N)c1SC1CCCCC1O` (centres undefined), the fluorescence fold increase was 1.03 (inactive). For `CCCc1nc2ccccc2c(C(=O)OCc2nnc(-c3cc(OC)c(OC)c(OC)c3)o2)c1CC`, the fluorescence fold increase is 1.12 (inactive). Turning to `Cc1ccc(-n2nc3c(c2NC(=O)CCC2CCCCC2)CS(=O)C3)cc1` (centres undefined), the fluorescence fold increase was 1.14 (inactive). Take `Cc1occc1C(=O)Nc1nnc(-c2ccncc2)s1`: the fluorescence fold increase was 2.2 (active). As to `O=C(Nc1cnn(Cc2ccc(Cl)cc2)c1)C1CCCC1`, the fluorescence fold increase is 1.03 (inactive).

For `COc1ccc(-c2cc(C(=O)NC(C(=O)O)C(C)C)c(C)o2)cc1OC` (centres undefined), the fluorescence fold increase is 1.05 (inactive). For the compound `CC1Cc2cc(/C(O)=C3\C(=O)C(=O)N(CCN4CCOCC4)C3c3ccccc3F)ccc2O1` (centres undefined), the fluorescence fold increase was 1.11 (inactive). Next, `CCS(=O)(=O)N1CCCC(C(=O)NCc2ccc(C)cc2)C1` (centres undefined): 1.06 (inactive); `Cc1c(C(=O)OCC(=O)N(CCC#N)c2ccccc2)oc2c1ccc1ccccc12`: 2.16 (active); `Fc1ccc(-c2ccc(-c3nn4c(-c5ccco5)nnc4s3)o2)cc1`: 1.49 (inactive). With `N#Cc1nc(-c2ccc(OCc3ccccc3)cc2)oc1NCCCN1CCOCC1`, the fluorescence fold increase was 3.88 (active).

With `Cc1nc2c(c(=O)n1Cc1ccco1)c1nc3ccccc3nc1n2Cc1ccccc1`, the fluorescence fold increase was 2.65 (active).

Consider `COc1ccc(OC)c2c1sc(=NC(=O)CN1C(=O)CCC1=O)n2C`, for which the fluorescence fold increase is 1.13 (inactive). For `Cc1cccc2cc(CN(Cc3nnnn3Cc3ccccc3)C3CCCC3)c(=O)[nH]c12`, the fluorescence fold increase is 1.03 (inactive). With `CCOc1ccc2[nH]c(=O)c(CN(Cc3nnnn3CCc3ccccc3)CC3CCCO3)cc2c1` (centres undefined) the figure was 1.82 (inactive); with `COc1ccc2c(c1)CCc1c(C(=O)N3CCCC3)noc1-2`, 1.1 (inactive).

`O=C(CSc1nc(-c2ccco2)cc(C(F)(F)F)n1)N1CCc2ccccc2C1`: the fluorescence fold increase is 1.1 (inactive). With `O=C(NCCN1CCOCC1)[C@H](Cc1ccccc1)N1C(=O)c2ccccc2C1=O`, the fluorescence fold increase is 2.12 (active). As for `CC1CCN(C(=O)CSc2ccc3nnc(-c4cccc(F)c4)n3n2)CC1`, the fluorescence fold increase was 1.4 (inactive). `CCOC(=O)C1CCN(C(=O)C2CCN(S(=O)(=O)N3CCCC3)CC2)CC1`: the fluorescence fold increase was 1.03 (inactive).

`CCOC(=O)c1cn(CC(=O)Nc2ccc(C(C)C)cc2)nn1`: the fluorescence fold increase is 1.16 (inactive). For the compound `CCCCn1nnnc1NCc1cc(OC)c(OC)c(OC)c1`, the fluorescence fold increase is 1.07 (inactive). Regarding `COc1ccc(C2CC(=O)C=C(NCC3CCCO3)C2)cc1` (centres undefined), the fluorescence fold increase is 1.07 (inactive).

With `COc1cccc(-c2nnc(NC(=O)c3ccc(S(=O)(=O)N(CC(C)C)CC(C)C)cc3)o2)c1`, the fluorescence fold increase is 3.77 (active). With `COc1ccc(-n2c(C)cc(C(=O)CSc3nnc(-c4cccs4)o3)c2C)cc1` the figure was 1.07 (inactive); with `O=C(Nc1ccc2c(c1)nc1n2CCCCC1)c1cc(S(=O)(=O)N2CCOCC2)ccc1Cl`, 1.09 (inactive); with `O=C(CCN1C(=O)c2ccccc2C1=O)NCCN1CCOCC1`, 1.02 (inactive). Next, `O=c1[nH]c(-c2cccs2)nc2ccccc12`: 1.17 (inactive). For the compound `CC(=NCC1CCCO1)c1c(O)[nH]c(=O)[nH]c1=O` (centres undefined), the fluorescence fold increase was 1.14 (inactive). Next, `c1ccc(-n2ncc3c2ncn2c(CSc4nc5ccccc5s4)nnc32)cc1`: 1.81 (inactive). In the case of `CCOc1ccc(OCC)c(NC(=O)CSc2nnc(Cn3cnc4ccccc43)n2C)c1`, the fluorescence fold increase was 1.12 (inactive). For `CCN(CC)S(=O)(=O)c1ccc2[nH]cc(C(=O)NCCc3ccccc3)c(=O)c2c1`, the fluorescence fold increase is 1.58 (inactive). `CCn1nc(NC(=O)c2ccco2)c2cc3ccc(C)cc3nc21`: the fluorescence fold increase was 3.62 (active). `COc1ccc(Nc2oc(-c3ccccc3Cl)nc2C#N)cc1`: the fluorescence fold increase is 2.11 (active). Take `COc1cccc(NC(=O)CN(C)S(=O)(=O)c2ccc(C)cc2)c1`: the fluorescence fold increase is 1.1 (inactive). For `COc1ccc(CC(=O)Nc2ccc(-c3nnc(-c4ccccc4)o3)cc2)cc1`, the fluorescence fold increase is 2.23 (active). Turning to `Brc1cnc(N2CCCC2)nc1N1CCCCC1`, the fluorescence fold increase was 1.08 (inactive). Regarding `O=c1[nH]nc(Cc2ccccn2)c2ccccc12`, the fluorescence fold increase was 1.07 (inactive). With `CCc1nnc(NC(=O)c2c(O)c3c([nH]c2=O)CCCC3)s1`, the fluorescence fold increase is 1.12 (inactive). For `O=C(CN1CCN(C(=O)c2cccc(F)c2)CC1)Nc1ccccc1F`, the fluorescence fold increase was 1.17 (inactive). In the case of `CCOC(=O)N1CCN(C(=O)c2cc3c(ccc4ccccc43)oc2=O)CC1`, the fluorescence fold increase was 3.93 (active).

`Cc1cc(N2CCCC2)n2nc(C)c(-c3ccccc3)c2n1`: the fluorescence fold increase is 1.68 (inactive). With `CCC(C)(C)n1nnnc1C(c1cccs1)N1CCN(c2nc3ccccc3s2)CC1` (centres undefined) the figure was 1.35 (inactive); with `CSc1nc(C)nc2c1c(=O)n(C)c(=O)n2C`, 1.11 (inactive). With `Cc1c(C)c2cc3c4c(oc3c(C)c2oc1=O)CCCC4` the figure was 1.64 (inactive).

As for `CN1CCN(Cc2nc3c(c(=O)n(C)c(=O)n3C)n2Cc2cccc3ccccc23)CC1`, the fluorescence fold increase is 1.12 (inactive). With `O=S(=O)(O)c1nc2ccccc2n1Cc1ccc(Cl)cc1` the figure was 1.22 (inactive). As for `COc1ccccc1C1/C(=C(/O)c2ccc(OC(C)C)cc2)C(=O)C(=O)N1c1cc(C)on1` (centres undefined), the fluorescence fold increase is 1.06 (inactive). Next, `COc1ccc(OC)c(CN2C(=O)CCC2(C)C(=O)NC2CCCCCC2)c1` (centres undefined): 1.09 (inactive); `CCOC(=O)c1c(C(C#N)C#N)cc(C)nc1C`: 0.98 (inactive). Next, `CCOC(=O)CSc1nnc(NC(=O)c2cccc(S(=O)(=O)N3CCCCC3)c2)s1`: 1 (inactive). In the case of `Cc1nn(-c2ccccc2)c2c1C(=O)NC(=O)C(C)(C)C2`, the fluorescence fold increase is 1.03 (inactive).

As to `O=C(CS(=O)(=O)Cc1ccccc1)NCC1CCCO1` (centres undefined), the fluorescence fold increase was 1.1 (inactive). For the compound `COc1cccc(-c2nnc(N(C)C(=O)c3ccno3)s2)c1`, the fluorescence fold increase is 1.38 (inactive).

For the compound `Cc1ccc(N2CCN(S(=O)(=O)N(C)C)CC2)cc1Cl`, the fluorescence fold increase was 1.11 (inactive). Next, `CC(=O)c1cc2c(cc1N)OCO2`: 1.13 (inactive); `COc1nc(Oc2ccc(=O)n(C)n2)nc(N(C)C)n1`: 1.04 (inactive); `COc1ccc(C2C3=C(OC(C)=O)c4ccccc4C3=Nc3c2c(=O)n(C)c(=O)n3C)cc1` (centres undefined): 1.09 (inactive). Turning to `CCOc1ccc(Cn2nnc(C(=O)Nc3ccc(OC)cc3OC)c2N)cc1`, the fluorescence fold increase is 1.25 (inactive). Regarding `CCN(CC(=O)NC(C)C)C(=O)CCNC(=O)c1ccc(Cl)cc1`, the fluorescence fold increase was 1.13 (inactive). `O=C(Nc1nncs1)c1ccccc1NS(=O)(=O)c1cccs1`: the fluorescence fold increase was 2.5 (active). For `COCCn1c(=O)[nH]c2cc(C(=O)NCc3cccnc3)ccc2c1=O`, the fluorescence fold increase was 1.48 (inactive). In the case of `CCOc1ccc(CNC(=O)C2CCC(=O)N2C2CCCC2)cc1OC` (centres undefined), the fluorescence fold increase was 1.07 (inactive). Regarding `COc1ccc(N2C(=O)CCC(C(=O)Nc3ccccn3)C2c2ccc(OC)c(OC)c2)cc1` (centres undefined), the fluorescence fold increase was 0.92 (inactive).

With `Cc1c(C(=O)Nc2ccccc2Cl)oc2ccc(S(=O)(=O)N3CCC4(CC3)OCCO4)cc12`, the fluorescence fold increase was 3.37 (active). Turning to `COC(=O)C(CC(=O)Nc1cc(C)ccc1C)Nc1ccccc1OC` (centres undefined), the fluorescence fold increase was 1.02 (inactive). Next, `CCCCC(=O)N1CC2(C)CN(C(=O)CCCC)CC(C)(C1)C2=O`: 1.09 (inactive); `CCN(CC)S(=O)(=O)c1cccc(C(=O)Nc2cc(C)nn2-c2nc(C)cc(C)n2)c1`: 1.03 (inactive); `CCCC(=O)Nc1ccc2c(c1)nc1n2CCSC1`: 1.21 (inactive). With `O=C1CCCN1CCCNc1ncnc2c1[nH]c1ccccc12` the figure was 2.27 (active); with `CC(C)C(c1nnnn1C1CCCC1)N1CCN(c2ccccc2F)CC1` (centres undefined), 1.02 (inactive).

With `CN1CCCc2cc(C#N)c(=O)[nH]c21`, the fluorescence fold increase was 2.4 (active). For the compound `COc1ccc(C2/C(=C(/O)c3ccc(OC(C)C)cc3)C(=O)C(=O)N2CCCN2CCOCC2)cc1` (centres undefined), the fluorescence fold increase was 1.01 (inactive).

For `Cc1ccc(OCC(=O)Nc2ccc(-c3nnc(-c4ccco4)o3)cc2)cc1`, the fluorescence fold increase was 1.37 (inactive). As to `COc1ccc2oc(=O)c(C(=O)N3CCCc4ccccc43)cc2c1`, the fluorescence fold increase is 1.09 (inactive). Regarding `COc1ccccc1NC1=NC(c2ccc(Cl)cc2)N=C(N)N1` (centres undefined), the fluorescence fold increase was 1.03 (inactive). With `Cc1ccc2oc(=O)c3cnn(CC(=O)N4CCCCCC4)c3c2c1` the figure was 1.04 (inactive); with `COCCn1nnnc1C(c1cc2ccc(OC)cc2[nH]c1=O)N1CCc2ccccc2C1` (centres undefined), 1.12 (inactive). For the compound `COc1cc(-n2c(C)nc3cc(C(=O)NCc4ccco4)ccc32)cc(OC)c1OC`, the fluorescence fold increase was 1.09 (inactive). With `COc1ccc(CCNC(=O)CSc2nnc(-c3cccc(F)c3)o2)cc1OC` the figure was 1.07 (inactive); with `CC(=O)Cc1nsc(NC(=O)c2ccc(COc3ccc(C)cc3)o2)n1`, 1.06 (inactive).

Consider `CN1c2ccccc2-c2nc3ccccc3n2C1c1ccco1` (centres undefined), for which the fluorescence fold increase was 2.31 (active). `CCCC(C(=O)NCc1ccco1)N(C(=O)CNS(=O)(=O)c1ccccc1)C1CCCC1` (centres undefined): the fluorescence fold increase was 1 (inactive). With `CN(c1nc2ccccc2n2c(-c3ccco3)nnc12)S(=O)(=O)c1ccccc1` the figure was 2.86 (active). Next, `FC(F)(F)c1cc(-c2ccco2)nc(N2CCOCC2)n1`: 1.11 (inactive); `Cc1nn2c3ccccc3nc2n(C)c1=O`: 0.93 (inactive); `CCOc1ccccc1C1C(C(=O)OC)=CN(C)C=C1C(=O)OC`: 4.81 (active). As to `Cn1c(CNc2nc(-c3ccccc3)cs2)nnc1SCC(=O)c1ccccc1`, the fluorescence fold increase is 1.05 (inactive). As for `O=C1[C@@H]2C(Cc3ccc(O)cc3)NC3(C(=O)Nc4ccc(F)cc43)[C@@H]2C(=O)N1c1ccc(F)cc1` (some centres undefined), the fluorescence fold increase was 1.1 (inactive).

The record behind these values is PubChem BioAssay AID709 (SRMLSC, 2007).
